Reference: PubChem BioAssay (NCATS)
Results filed as inconclusive are left out. Calls of active or inactive are those of the source. Unless noted, calls follow the shape of the dose curve; as a rule, active = well fitted curve in the direction sought with a large enough effect; inconclusive = small, poorly fitted or top-dose-only effect, or another doubt; inactive = no such curve, though single readings can be large; an effect the other way counts as inactive or inconclusive.

How the values were obtained:
[1] = AP1 Signaling Pathway (AID 357; active = well fitted curve in either direction with a large enough effect, not every such curve was filed as active;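 also: ME-180 reporter cells stimulated with EGF at its EC50 level; % is scaled to controls: 0 for no effect and ±100 for the full control effect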); details: ME-180 AP-1-bla reporter, EGF-induced, beta-lactamase ratio, 5 h; at 7.69 µM (top of the series) unless noted
How it was run: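 AP-1-bla ME-180 cells, Opti-MEM + 0.5% dialyzed FBS, plated overnight 37 °C. Cpd titration + EC50 EGF, 5 h 37 °C. CCF4 2.5 h RT; ex 405, em 460/530 ratio → %activity, AC50.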

[2] = Stat Signaling Pathway (AID 446; active = well fitted curve in either direction with a large enough effect, not every such curve was filed as active;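 also: ME-180 cervical cancer cells given 40 pM IL-6 alongside compound; SIE-controlled beta-lactamase reporter measured as 460/530 nm FRET emission ratio; % is scaled to controls: 0 for no effect and ±100 for the full control effect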); details: ME-180 SIE beta-lactamase reporter, IL-6 stimulated, 5 h; at 7.69 µM (top of the series) unless noted
How it was run: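 ME-180 cells carrying a SIE-driven beta-lactamase reporter are stimulated with 40 pM IL-6 for 5 h at 37C in the presence of compound. The 460/530 nm FRET substrate ratio is read after 2.5 h at RT. Data are normalised to 300 pM IL-6 and to 125 nM JAK inhibitor controls.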

[3] = molecular target: Mitogen-activated protein kinase 10 (Mus musculus) (UniProt Q61831); experiment: JNK3 AlphaScreen Assay (AID 530; active = well fitted curve in either direction with a large enough effect, not every such curve was filed as active;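 also: kinase came from lysate of stimulated human HepG2 cells; signal reports phosphorylation of biotinylated GST-cJun 1-79 at Ser73 with 10 µM ATP; % is scaled to controls: 0 for no effect and ±100 for the full control effect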)
How it was run: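 qHTS format: compounds tested as titrations against IL-1beta/TNF-alpha-activated HepG2 lysate JNK3 with biotin-GST-cJun substrate and 10 uM ATP at room temperature. Loss of anti-phospho-cJun AlphaScreen signal indicates inhibition.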

[4] = molecular target: 3',5'-cyclic-AMP phosphodiesterase 4B (Homo sapiens) (UniProt Q07343); experiment: qHTS Assay for Inhibitors of PDE-IV (AID 607; active = well fitted activation curve with a large enough effect in the main read-out, with a control signal flat, not every such curve was filed as active; also: % of control where 0% means no effect)
How it was run: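 HEK293 ACTOne cells with CNG channel (1000/well), endogenous PDE4; membrane potential dye, compounds up to 22.9 uM final. Fluorescence Ex 535/Em 590; RO 20-1724 (100 uM final) as reference.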

[5] = molecular target: Guanine nucleotide-binding protein G(i) subunit alpha-1 (Homo sapiens) (UniProt P63096); experiment: qHTS Assay for Inhibitors of RGS12 GoLoco Motif Activity (Green Fluorophore) (AID 879);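 also: 0% = labeled peptide with Gαi1 and full inhibition = labeled peptide alone without protein; negative values mean loss of peptide binding seen as reduced polarization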
How it was run: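 Fluorescence polarization assay: 50 nM Gαi1 with 10 nM FITC-labeled RGS12 GoLoco peptide in 10 mM Tris pH 7.5, 150 mM NaCl, 0.1 mM GDP, 0.05% NP40, 10 min at room temperature with compound.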

[6] = qHTS Assay for Identification of Small Molecule Antagonists for NFkB Signaling Pathway (AID 895; active = well fitted inhibition curve with a large enough effect in the signal ratio, with a control signal flat, not every such curve was filed as active; the % refers to the signal ratio; also: % is scaled to controls: 0 for no effect and ±100 for the full control effect)
How it was run: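 ME-180 NFkB-bla cells (beta-lactamase under NFkB response element), plated overnight, treated with compound then 10 pM TNF alpha (about EC50) for 5 hrs at 37 C. LiveBLAzer FRET read at 460/530 nm emission, 405 nm excitation.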

[7] = Confirmation and Secondary Assay for Modulators of Hemoglobin Beta Chain Splicing at IVS2 654 locus (AID 910);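 also: HeLa cells stably carrying EGFP split by mutant beta-globin IVS2-654 intron; % of control where 0% means no effect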
How it was run: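 HeLa cells stably expressing EGFP interrupted by β-globin IVS2-654 intron, seeded overnight in Opti-MEM/2% FCS, then treated 2 days at 37 °C. Restored splicing read as total peak GFP intensity per well by laser scanning cytometry (488 nm excitation, 500–520 nm emission); 500 nM antisense PNA as control.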

[8] = Confirmation and Secondary Assay for Modulators of Hemoglobin Beta Chain Splicing at IVS2 705 locus (AID 930);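 also: HeLa cells stably expressing the EGFP-705 splicing reporter; GFP fluorescence per well restored by corrected splicing of the IVS2-705 intron in EGFP; % of control where 0% means no effect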
How it was run: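 HeLa EGFP-705 reporter; 500 cells/well, o/n 37C 5% CO2; cpd 2 d; 488 ex/500-520 em laser scan; total peak GFP intensity/well. Ref: 500 nM […] antisense PNA.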

[9] = molecular target: Pyruvate kinase (Leishmania mexicana) (UniProt Q27686); experiment: qHTS Validation Assay for Inhibitors of Leishmania Mexicana Pyruvate Kinase (AID 945); also: potency is read from the fitted curve at half-maximal effect
How it was run: (§1)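 Substrate mix (0.5 mM PEP, 0.1 mM ADP, 7 mM MgCl2, 50 mM KCl, pH 7.2 imidazole) received compound by pin tool, then 0.2 nM LmPYK E451W. After 1 h at room temperature, PKLight was added and luminescence measured.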

[10] = molecular target: Pyruvate kinase PKM (Homo sapiens) (UniProt P14618); experiment: qHTS Assay for Activators of Human Muscle Pyruvate Kinase (AID 954; active = well fitted curve in the direction sought with a large enough effect, not every such curve was filed as active;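 also: 0% = uninhibited enzyme and -100% = no enzyme or full thiadiazolimine inhibition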)
How it was run: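 Purified human PKM2 (0.1 nM) with 0.5 mM PEP (Km) and 0.1 mM ADP in 50 mM imidazole pH 7.2, KCl, MgCl2, 1 h at room temperature; ATP formed read by coupled luciferase luminescence. Normalized to no-enzyme/110 uM thiadiazolimine inhibition; 0.3 nM enzyme column for activation.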

[11] = molecular target: Pyruvate kinase PKM (Homo sapiens) (UniProt P14618); experiment: qHTS Assay for Inhibitors of Human Muscle Pyruvate Kinase (AID 958); details: purified human PKM enzyme activity
How it was run: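 Human PKM2 activity is measured as ATP generation, detected by luciferase-coupled luminescence. The enzyme (0.1 nM) acts on 0.5 mM PEP and 0.1 mM ADP for 1 h at ambient temperature; data are normalized to uninhibited and full-inhibition wells.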

[12] = molecular target: Pyruvate kinase (Leishmania mexicana) (UniProt Q27686); experiment: qHTS Validation Assay for Activators of Leishmania Mexicana Pyruvate Kinase (AID 959)
How it was run: as §1

[13] = molecular target: Alpha-galactosidase A (Homo sapiens) (UniProt P06280); experiment: Counterscreen for Glucocerebrosidase Inhibitors: qHTS Assay for Human alpha-Galactosidase at pH 4.5 (AID 992); also: 0% is about no effect
How it was run: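 Human enzyme (2 nM) with 80 uM 4-methylumbelliferyl alpha-D-galactopyranoside in 50 mM citric acid, 0.005% Tween-20, pH 4.5, 20 min at room temperature. Compounds 0.7 nM–77 uM; fluorescence Ex 365/Em 440 after pH 10 stop; AC50 from Hill fits.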

[14] = molecular target: alpha-glucosidase (Oryza sativa, rice) (UniProt Q653V4); experiment: Counterscreen for Glucocerebrosidase Inhibitors: qHTS Assay for Rice alpha-Glucosidase at pH 5.0 (AID 997);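 also: 0% = full activity with enzyme and -100% = basal without enzyme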
How it was run: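 Rice alpha-glucosidase (4 nM final) with 400 uM 4-methylumbelliferyl-alpha-D-glucopyranoside in citrate buffer pH 5.0, 20 min at room temperature, stopped at pH 10; fluorescence 365/440 nm, compounds 0.7 nM–77 uM, AC50 from Hill fits.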

[15] = qHTS Assay for Lipid Storage Modulators (AID 1519; calls by dose curve); details: Drosophila S3 cells, BODIPY lipid droplet/cell ratio, laser cytometry, cells loaded with oleic acid
How it was run: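 Cells seeded at 5,000 per well were treated with compounds over a concentration series and loaded with oleic acid (400 uM, as added). Lipid droplet fluorescence (488 nm excitation, 500-530 nm channel) was read by laser-scanning cytometry and normalized to 20 uM Triacsin C.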

[16] = molecular target: ATP-dependent 6-phosphofructokinase (Trypanosoma brucei brucei) (UniProt O15648); experiment: qHTS Assay to Find Inhibitors of T. brucei phosphofructokinase: hit validation (AID 492961)
How it was run: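 Inhibition of parasite PFK is measured as reduced ADP formation, quantified via luciferase after ATP depletion. Assay used 0.1 mM ATP, 0.5 mM F6P, 1.25 nM enzyme, 45 min incubation.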

[17] = molecular target: Ubiquitin carboxyl-terminal hydrolase 1 (Homo sapiens) (UniProt O94782); experiment: Inhibitors of USP1/UAF1: Pilot qHTS (AID 504865);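 also: rhodamine fluorescence freed from ubiquitin-rhodamine substrate followed over time; top concentration of the series differs between compounds; % is scaled to controls: 0 for no effect and ±100 for the full control effect; nearly all actives have a fitted effect of over 35% in size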
How it was run: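 USP1/UAF1 complex at 1 nM preincubated 15 min at room temperature with compound, then Ub-Rho substrate added at 150 nM final. Fluorescence (480/540 nm) read kinetically in 50 mM HEPES pH 7.8, 0.5 mM EDTA, 1 mM TCEP, 0.1 mg/ml BSA, 0.01% Tween-20.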

[18] = molecular target: DNA dC->dU-editing enzyme APOBEC-3G (Homo sapiens) (UniProt Q9HC16); experiment: qHTS for inhibitors of Vif-A3G interactions: Validation (AID 588379); also: 0% is about no effect
How it was run: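 HeLa cells stably expressing Vif and A3G-eYFP, 700 cells/well, incubated overnight at 37 deg C, then exposed to compound overnight at 37 deg C. Inhibition of Vif-mediated degradation read as increased yellow fluorescence (Ex 488/Em 500-530) by laser-scanning cytometry.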

[19] = S16 Schwann cell viability assay (CellTiter-Glo assay) (AID 624031);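 also: cellular ATP luminescence as a viability measure; plate controls were DMSO-treated cells for no effect and cell-free wells for full effect; nearly all actives have a fitted effect of over 70% in size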
How it was run: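 Luminescent ATP read-out (CellTiter-Glo) after 24 h compound exposure of native S16 rat Schwann cells at 37 °C. Signals were normalized between cell-free wells and DMSO-treated cells, set as 0% activity.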

[20] = S16 Schwann cell PMP22 intronic element firefly luciferase assay (AID 624032);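 also: plate controls were DMSO for no effect and PTC124 positive control mean for full effect; nearly all actives have a fitted effect of over 30% in size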
How it was run: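 Rat S16 Schwann cells stably carrying firefly luciferase driven by a PMP22 intronic element, in 10% FBS, treated 24 h at 37 C. ONE-Glo luminescence normalized to PTC124 control and DMSO (0%); curves classed by r2, magnitude and activity.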

[21] = Primary qHTS for small molecule stabilizers of the endoplasmic reticulum resident proteome: Secreted ER Calcium Modulated Protein (SERCaMP) assay (AID 1508630); also: % is scaled to controls: 0 for no effect and ±100 for the full control effect
How it was run: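 GLuc-SERCaMP-expressing SH-SY5Y cells, pretreated 16 h with compound, are challenged with thapsigargin to empty ER calcium stores; after 4 h, coelenterazine is added directly to the medium and luminescence is imaged.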

[22] = molecular target: Rap guanine nucleotide exchange factor 3 (Homo sapiens) (UniProt O95398); experiment: Confirmatory qHTS for agonist of cAMP-regulated guanine nucleotide exchange factor 3 (EPAC1) (AID 1645881);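 also: EPAC1 catalysed release of BODIPY-GDP from Rap1B seen as fluorescence loss; 100% = effect of cAMP agonist control; nearly all actives have a fitted effect of over 75% in size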
[23] = molecular target: Rap guanine nucleotide exchange factor 4 (Homo sapiens) (UniProt Q8WZA2); experiment: Confirmatory qHTS for agonist of cAMP-regulated guanine nucleotide exchange factor 4 (EPAC2) (AID 1645884);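 also: nucleotide exchange releases bodipy-GDP from Rap1 and this lowers its fluorescence; % is scaled to controls: 0 for no effect and ±100 for the full control effect; nearly all actives have a fitted effect of over 65% in size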
[24] = molecular target: Rap guanine nucleotide exchange factor 4 (Homo sapiens) (UniProt Q8WZA2); experiment: Confirmatory qHTS for antagonist of cAMP-regulated guanine nucleotide exchange factor 4 (EPAC2) (AID 1645885); also: potency is read from the fitted curve at half-maximal effect; nearly all actives have a fitted effect of over 25% in size
[25] = qHTS profiling for inhibitors of Plasmodium falciparum proliferation (AID 504749);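 also: 0% = DMSO vehicle and full inhibition = artemisinin control; nearly all actives have a fitted effect of over 60% in size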; details: P. falciparum in erythrocytes, SYBR Green DNA, 72 h, at 12.8 µM (top of the series)
How it was run: (§2)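 Readout was DNA-dye fluorescence from lysed cultures, ex 485/em 535 nm. Parasitized red cells had grown 72 h with compound; data scaled between 0.29 uM artemisinin and DMSO wells and corrected using vehicle-only plates.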

3D7 = experiment: as above; details: P. falciparum in erythrocytes, SYBR Green DNA, 72 h; series mostly up to 28.7 µM
How it was run: as §2

7G8 = experiment: as above; details: P. falciparum in erythrocytes, SYBR Green DNA, 72 h; series mostly up to 28.7 µM
How it was run: as §2

AA1029 = experiment: as above; details: P. falciparum in erythrocytes, SYBR Green DNA, 72 h; series mostly up to 28.7 µM
How it was run: as §2

AS120 = experiment: as above; details: P. falciparum in erythrocytes, SYBR Green DNA, 72 h; series mostly up to 28.7 µM
How it was run: as §2

ATS189 = experiment: as above; details: P. falciparum in erythrocytes, SYBR Green DNA, 72 h; series mostly up to 28.7 µM
How it was run: as §2

ATS95 = experiment: as above; details: P. falciparum in erythrocytes, SYBR Green DNA, 72 h; series mostly up to 28.7 µM
How it was run: as §2

C2A = experiment: as above; details: P. falciparum in erythrocytes, SYBR Green DNA, 72 h; series mostly up to 28.7 µM
How it was run: as §2

CP185 = experiment: as above; details: P. falciparum in erythrocytes, SYBR Green DNA, 72 h; series mostly up to 28.7 µM
How it was run: as §2

CP191 = experiment: as above; details: P. falciparum in erythrocytes, SYBR Green DNA, 72 h; series mostly up to 28.7 µM
How it was run: as §2

CP192 = experiment: as above; details: P. falciparum in erythrocytes, SYBR Green DNA, 72 h; series mostly up to 28.7 µM
How it was run: as §2

CP194 = experiment: as above; details: P. falciparum in erythrocytes, SYBR Green DNA, 72 h; series mostly up to 28.7 µM
How it was run: as §2

CP201 = experiment: as above; details: P. falciparum in erythrocytes, SYBR Green DNA, 72 h; series mostly up to 28.7 µM
How it was run: as §2

CP203 = experiment: as above; details: P. falciparum in erythrocytes, SYBR Green DNA, 72 h; series mostly up to 28.7 µM
How it was run: as §2

CP211 = experiment: as above; details: P. falciparum in erythrocytes, SYBR Green DNA, 72 h; series mostly up to 28.7 µM
How it was run: as §2

3',5'-cyclic-AMP phosphodiesterase 4B (Homo sapiens), sequence (Q07343 whole entry, looked up): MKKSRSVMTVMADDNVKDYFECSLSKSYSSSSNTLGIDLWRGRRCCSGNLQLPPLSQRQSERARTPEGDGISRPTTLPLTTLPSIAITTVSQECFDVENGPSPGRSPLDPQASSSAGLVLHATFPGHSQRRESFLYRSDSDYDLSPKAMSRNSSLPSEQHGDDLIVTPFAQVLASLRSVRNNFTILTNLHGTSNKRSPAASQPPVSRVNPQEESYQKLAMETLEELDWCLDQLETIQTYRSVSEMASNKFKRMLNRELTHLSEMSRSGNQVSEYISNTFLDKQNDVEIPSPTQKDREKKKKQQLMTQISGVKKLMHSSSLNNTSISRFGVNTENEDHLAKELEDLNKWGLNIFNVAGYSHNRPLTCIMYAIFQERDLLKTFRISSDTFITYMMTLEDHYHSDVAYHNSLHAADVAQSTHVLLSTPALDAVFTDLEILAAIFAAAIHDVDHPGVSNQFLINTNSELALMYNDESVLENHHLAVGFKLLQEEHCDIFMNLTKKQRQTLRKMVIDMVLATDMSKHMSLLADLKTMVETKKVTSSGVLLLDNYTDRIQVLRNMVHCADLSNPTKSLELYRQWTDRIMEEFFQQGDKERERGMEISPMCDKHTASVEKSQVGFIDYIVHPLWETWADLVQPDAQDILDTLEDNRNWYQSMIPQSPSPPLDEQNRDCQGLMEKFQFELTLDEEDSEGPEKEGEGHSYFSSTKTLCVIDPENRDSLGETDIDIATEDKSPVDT
Rap guanine nucleotide exchange factor 4 (Homo sapiens), sequence (Q8WZA2 whole entry, looked up): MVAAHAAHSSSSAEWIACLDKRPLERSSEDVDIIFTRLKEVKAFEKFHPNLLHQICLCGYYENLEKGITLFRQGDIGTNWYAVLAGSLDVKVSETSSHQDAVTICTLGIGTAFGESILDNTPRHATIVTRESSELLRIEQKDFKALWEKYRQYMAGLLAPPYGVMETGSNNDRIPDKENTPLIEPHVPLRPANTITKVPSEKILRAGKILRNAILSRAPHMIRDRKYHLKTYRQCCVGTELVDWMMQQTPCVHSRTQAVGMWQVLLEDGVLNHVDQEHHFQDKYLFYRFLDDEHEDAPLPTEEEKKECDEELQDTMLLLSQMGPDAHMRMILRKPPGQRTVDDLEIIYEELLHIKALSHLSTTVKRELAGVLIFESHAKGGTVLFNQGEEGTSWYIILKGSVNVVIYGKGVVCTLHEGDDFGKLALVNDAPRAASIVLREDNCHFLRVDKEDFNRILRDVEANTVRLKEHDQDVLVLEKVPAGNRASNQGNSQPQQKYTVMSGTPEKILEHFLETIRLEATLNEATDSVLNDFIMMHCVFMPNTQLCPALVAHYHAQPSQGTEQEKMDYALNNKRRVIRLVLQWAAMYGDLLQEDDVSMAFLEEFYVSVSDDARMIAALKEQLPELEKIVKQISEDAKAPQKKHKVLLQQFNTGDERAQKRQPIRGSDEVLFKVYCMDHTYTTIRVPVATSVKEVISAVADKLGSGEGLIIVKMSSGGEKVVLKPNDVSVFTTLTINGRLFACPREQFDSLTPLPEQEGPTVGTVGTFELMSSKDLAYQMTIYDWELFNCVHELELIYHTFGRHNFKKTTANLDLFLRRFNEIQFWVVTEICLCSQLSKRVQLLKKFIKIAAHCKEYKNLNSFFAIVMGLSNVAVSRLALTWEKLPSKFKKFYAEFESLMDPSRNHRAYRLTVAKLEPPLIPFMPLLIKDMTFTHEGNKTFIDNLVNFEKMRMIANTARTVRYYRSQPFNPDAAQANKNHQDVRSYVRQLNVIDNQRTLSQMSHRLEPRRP
Pyruvate kinase PKM (Homo sapiens), sequence (P14618 whole entry, looked up): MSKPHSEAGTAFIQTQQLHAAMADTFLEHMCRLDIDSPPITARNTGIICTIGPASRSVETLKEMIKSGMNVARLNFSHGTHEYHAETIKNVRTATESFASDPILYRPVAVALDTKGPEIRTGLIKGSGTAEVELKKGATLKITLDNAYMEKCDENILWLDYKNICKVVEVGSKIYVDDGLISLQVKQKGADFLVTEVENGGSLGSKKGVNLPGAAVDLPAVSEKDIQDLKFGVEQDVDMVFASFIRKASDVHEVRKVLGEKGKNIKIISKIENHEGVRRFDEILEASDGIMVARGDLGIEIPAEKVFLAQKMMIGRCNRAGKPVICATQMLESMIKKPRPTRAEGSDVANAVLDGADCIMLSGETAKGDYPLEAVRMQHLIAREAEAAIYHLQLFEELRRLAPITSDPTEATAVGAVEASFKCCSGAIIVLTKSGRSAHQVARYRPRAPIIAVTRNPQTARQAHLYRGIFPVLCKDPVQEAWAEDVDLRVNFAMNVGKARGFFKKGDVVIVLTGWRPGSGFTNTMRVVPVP
Pyruvate kinase (Leishmania mexicana), sequence (Q27686 2-499 E452W): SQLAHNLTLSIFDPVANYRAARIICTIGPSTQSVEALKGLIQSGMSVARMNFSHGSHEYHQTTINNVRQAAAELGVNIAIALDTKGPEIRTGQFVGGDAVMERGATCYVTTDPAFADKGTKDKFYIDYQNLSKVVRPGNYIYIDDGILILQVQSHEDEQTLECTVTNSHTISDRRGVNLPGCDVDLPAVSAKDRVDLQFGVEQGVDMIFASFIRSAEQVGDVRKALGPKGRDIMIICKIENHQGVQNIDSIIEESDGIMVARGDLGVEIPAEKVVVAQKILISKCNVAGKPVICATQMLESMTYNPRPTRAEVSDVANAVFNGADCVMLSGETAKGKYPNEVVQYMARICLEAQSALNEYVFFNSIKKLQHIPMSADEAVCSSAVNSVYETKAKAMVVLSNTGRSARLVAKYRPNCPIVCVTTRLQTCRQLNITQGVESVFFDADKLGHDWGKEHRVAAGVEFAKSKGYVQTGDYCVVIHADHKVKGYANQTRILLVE
DNA dC->dU-editing enzyme APOBEC-3G (Homo sapiens), sequence (Q9HC16 whole entry, looked up): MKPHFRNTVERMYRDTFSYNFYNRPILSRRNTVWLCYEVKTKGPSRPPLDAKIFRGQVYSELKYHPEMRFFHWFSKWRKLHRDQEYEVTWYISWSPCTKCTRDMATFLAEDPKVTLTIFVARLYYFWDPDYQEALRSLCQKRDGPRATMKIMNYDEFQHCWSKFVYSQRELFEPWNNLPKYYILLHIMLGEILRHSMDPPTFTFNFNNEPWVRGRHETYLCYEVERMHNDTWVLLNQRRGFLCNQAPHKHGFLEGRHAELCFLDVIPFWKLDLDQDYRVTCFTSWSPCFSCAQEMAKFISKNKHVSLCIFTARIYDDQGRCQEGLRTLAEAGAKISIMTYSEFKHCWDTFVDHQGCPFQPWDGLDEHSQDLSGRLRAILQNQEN
ATP-dependent 6-phosphofructokinase (Trypanosoma brucei brucei), sequence (O15648 whole entry, looked up): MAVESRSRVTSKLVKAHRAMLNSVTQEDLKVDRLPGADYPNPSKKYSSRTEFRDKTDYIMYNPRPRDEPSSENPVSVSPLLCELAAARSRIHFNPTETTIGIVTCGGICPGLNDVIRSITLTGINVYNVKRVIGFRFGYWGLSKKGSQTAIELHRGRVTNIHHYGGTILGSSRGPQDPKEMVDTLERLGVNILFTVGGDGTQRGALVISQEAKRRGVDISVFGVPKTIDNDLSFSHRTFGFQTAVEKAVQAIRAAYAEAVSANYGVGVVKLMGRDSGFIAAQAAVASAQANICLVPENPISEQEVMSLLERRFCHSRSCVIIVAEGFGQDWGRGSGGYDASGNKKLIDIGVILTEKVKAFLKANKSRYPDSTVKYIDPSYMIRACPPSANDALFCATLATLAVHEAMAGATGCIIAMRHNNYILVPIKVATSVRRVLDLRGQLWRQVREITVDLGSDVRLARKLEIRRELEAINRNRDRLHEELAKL
Guanine nucleotide-binding protein G(i) subunit alpha-1 (Homo sapiens), sequence (P63096 whole entry, looked up): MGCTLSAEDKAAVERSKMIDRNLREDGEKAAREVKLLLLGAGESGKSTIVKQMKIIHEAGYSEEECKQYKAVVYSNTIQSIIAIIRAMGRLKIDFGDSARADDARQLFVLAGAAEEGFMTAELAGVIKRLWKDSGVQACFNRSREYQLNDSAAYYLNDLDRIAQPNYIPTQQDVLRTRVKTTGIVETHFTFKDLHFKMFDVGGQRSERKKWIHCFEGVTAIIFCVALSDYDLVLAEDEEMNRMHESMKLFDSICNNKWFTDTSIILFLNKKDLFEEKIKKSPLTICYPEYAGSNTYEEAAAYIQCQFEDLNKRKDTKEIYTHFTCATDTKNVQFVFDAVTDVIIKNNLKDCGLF
Rap guanine nucleotide exchange factor 3 (Homo sapiens), sequence (O95398 whole entry, looked up): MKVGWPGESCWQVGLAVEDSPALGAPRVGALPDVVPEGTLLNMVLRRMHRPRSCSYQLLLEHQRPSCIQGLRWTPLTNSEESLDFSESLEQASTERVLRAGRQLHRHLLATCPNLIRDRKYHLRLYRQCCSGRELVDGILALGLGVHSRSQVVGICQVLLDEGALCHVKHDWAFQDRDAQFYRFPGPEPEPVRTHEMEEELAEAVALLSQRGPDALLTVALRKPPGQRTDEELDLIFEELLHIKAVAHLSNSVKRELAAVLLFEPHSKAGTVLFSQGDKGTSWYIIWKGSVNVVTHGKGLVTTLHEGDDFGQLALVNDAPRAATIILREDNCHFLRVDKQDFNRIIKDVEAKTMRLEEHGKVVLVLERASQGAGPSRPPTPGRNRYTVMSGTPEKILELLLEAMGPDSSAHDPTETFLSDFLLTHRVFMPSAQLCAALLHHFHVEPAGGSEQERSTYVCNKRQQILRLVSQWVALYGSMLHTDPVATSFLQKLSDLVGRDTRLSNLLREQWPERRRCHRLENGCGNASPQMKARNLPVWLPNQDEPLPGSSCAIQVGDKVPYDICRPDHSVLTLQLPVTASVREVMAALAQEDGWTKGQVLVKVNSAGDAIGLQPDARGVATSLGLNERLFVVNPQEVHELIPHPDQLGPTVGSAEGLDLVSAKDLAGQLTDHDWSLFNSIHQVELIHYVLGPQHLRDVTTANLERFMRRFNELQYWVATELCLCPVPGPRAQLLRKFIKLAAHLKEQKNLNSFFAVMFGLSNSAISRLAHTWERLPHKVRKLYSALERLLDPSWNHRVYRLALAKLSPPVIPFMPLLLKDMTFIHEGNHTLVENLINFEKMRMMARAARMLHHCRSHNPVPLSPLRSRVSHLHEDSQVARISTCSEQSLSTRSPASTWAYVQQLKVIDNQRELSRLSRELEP

Oc1ccc(/C=C\c2cc(O)cc(O)c2)cc1
active: Potency [9] 2.51 µM | Potency [11] 3.16 µM | Potency [24] 44.1 µM
-19.7%: max response ([15]; measured here: cell count channel max response)
inactive: activity change, negative = inhibition [1] -2.07% [at 17.2 µM] | activity, negative = inhibition [2] -21.4% [at 17.2 µM] | outcome [3] | Potency [4] | outcome [5] | Potency [6] | outcome [7] | outcome [8] | outcome [10] | outcome [12] | outcome [13] | outcome [14] | activity change, negative = inhibition ([15]; at 25.7 µM (top of the series)) 2.61% | outcome [16] | Potency [17] | outcome [18] | outcome [19] | Potency [20] | Potency [21] | outcome [22] | outcome [23] | activity, negative = inhibition ([25]; parasite line A) 3.83% | activity, negative = inhibition ([25]; parasite line B) -0.952% | Potency (3D7) | Potency (7G8) | Potency (AA1029) | Potency (AS120) | Potency (ATS189) | Potency (ATS95) | Potency (C2A) | Potency (CP185) | Potency (CP191) | Potency (CP192) | Potency (CP194) | Potency (CP201) | Potency (CP203) | Potency (CP211)
-17.5%: max response ([15]; measured here: lipid channel max response)
